According to the supplement of paper PMC10849652:
Targets with a hit are over-represented here; the source holds about 7,900 in all. About 0.6% of all pairs of compound and target were hits. Values without a mark were called inactive.

Columns and labels:
Assay in all cases: log2 fold change, soluble protein after heating vs DMSO (PISA); higher = thermal stabilisation; K562 cells, 10 uM, 30 min; active = over 0.2 and 3.5 SD of the protein, either way, in both replicates (recomputed)
[1] = compound: CS(=O)(=O)c1ccc(-c2cnc(N)c(C(=O)Nc3ccccc3)n2)cc1
How it was run: (§1)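 K562 cells (2×10^6 cells/mL) were treated with 10 μM compound for 30 min, and aliquots were heated for 3 min over 48°C-58°C. Pooled aliquots were extracted in PBS with 0.5% NP-40 at 4°C, and the supernatant after 21,000xg for 90 min was measured by TMTpro 16plex LC-MS/MS with channel sums equalised. Reported thermal stability, relative to control samples and from duplicates, is a log2 fold change.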

crizotinib = compound: C[C@@H](Oc1cc(-c2cnn(C3CCNCC3)c2)cnc1N)c1c(Cl)ccc(F)c1Cl [crizotinib]
How it was run: as §1

[2] = compound: C[C@@H]1COCCN1C2=NC(=NC(=C2)C3(CC3)S(=O)(=O)C)C4=C5C=CNC5=CC=C4
How it was run: as §1

[3] = compound: C[C@H](C1=CC=C(C=C1)C(=O)NC2=C3C=CNC3=NC=C2)N
How it was run: as §1

duvelisib = compound: C[C@H](Nc1ncnc2nc[nH]c12)c1cc2cccc(Cl)c2c(=O)n1-c1ccccc1 [duvelisib]
How it was run: as §1

gandotinib = compound: Cc1cc(Nc2cc(CN3CCOCC3)c3nc(C)c(Cc4ccc(Cl)cc4F)n3n2)n[nH]1 [gandotinib]
How it was run: as §1

tozasertib = compound: Cc1cc(Nc2cc(N3CCN(C)CC3)nc(Sc3ccc(NC(=O)C4CC4)cc3)n2)n[nH]1 [tozasertib]
How it was run: as §1

[4] = compound: Cc1cc(SCc2sc(-c3ccc(C(F)(F)F)cc3)nc2C)ccc1OCC(=O)O
How it was run: as §1

doramapimod = compound: Cc1ccc(-n2nc(C(C)(C)C)cc2NC(=O)Nc2ccc(OCCN3CCOCC3)c3ccccc23)cc1 [doramapimod]
How it was run: as §1

ispinesib = compound: Cc1ccc(C(=O)N(CCCN)[C@@H](c2nc3cc(Cl)ccc3c(=O)n2Cc2ccccc2)C(C)C)cc1 [ispinesib]
How it was run: as §1

Sequence of UniProt O00628 (O00628 whole entry, looked up): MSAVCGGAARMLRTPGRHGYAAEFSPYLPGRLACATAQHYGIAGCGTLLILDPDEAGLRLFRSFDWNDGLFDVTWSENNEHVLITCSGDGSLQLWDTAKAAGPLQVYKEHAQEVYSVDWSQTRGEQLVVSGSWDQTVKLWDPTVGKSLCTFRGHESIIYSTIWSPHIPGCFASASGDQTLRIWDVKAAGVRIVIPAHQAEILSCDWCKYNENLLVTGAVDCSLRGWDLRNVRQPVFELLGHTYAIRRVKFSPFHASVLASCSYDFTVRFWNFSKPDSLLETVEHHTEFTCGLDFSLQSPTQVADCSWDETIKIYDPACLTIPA
Sequence of UniProt O95453 (O95453 whole entry, looked up): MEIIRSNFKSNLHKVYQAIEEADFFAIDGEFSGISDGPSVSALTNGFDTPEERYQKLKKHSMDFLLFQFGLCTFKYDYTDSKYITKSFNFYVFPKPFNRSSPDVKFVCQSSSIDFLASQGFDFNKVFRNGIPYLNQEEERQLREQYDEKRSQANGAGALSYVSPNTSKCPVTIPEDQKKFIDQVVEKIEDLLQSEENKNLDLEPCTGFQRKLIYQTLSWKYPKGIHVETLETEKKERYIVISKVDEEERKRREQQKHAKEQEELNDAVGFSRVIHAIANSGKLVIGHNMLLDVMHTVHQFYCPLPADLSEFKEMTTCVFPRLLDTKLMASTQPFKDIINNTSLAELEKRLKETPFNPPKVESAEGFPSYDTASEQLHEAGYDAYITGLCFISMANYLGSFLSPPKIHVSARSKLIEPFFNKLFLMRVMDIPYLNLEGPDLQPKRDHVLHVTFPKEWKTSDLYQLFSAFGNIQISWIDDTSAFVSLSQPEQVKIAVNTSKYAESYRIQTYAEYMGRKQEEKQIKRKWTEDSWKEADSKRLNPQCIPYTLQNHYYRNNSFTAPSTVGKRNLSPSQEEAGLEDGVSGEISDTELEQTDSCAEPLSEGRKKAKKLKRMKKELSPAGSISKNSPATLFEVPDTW
Sequence of UniProt P35998 (P35998 whole entry, looked up): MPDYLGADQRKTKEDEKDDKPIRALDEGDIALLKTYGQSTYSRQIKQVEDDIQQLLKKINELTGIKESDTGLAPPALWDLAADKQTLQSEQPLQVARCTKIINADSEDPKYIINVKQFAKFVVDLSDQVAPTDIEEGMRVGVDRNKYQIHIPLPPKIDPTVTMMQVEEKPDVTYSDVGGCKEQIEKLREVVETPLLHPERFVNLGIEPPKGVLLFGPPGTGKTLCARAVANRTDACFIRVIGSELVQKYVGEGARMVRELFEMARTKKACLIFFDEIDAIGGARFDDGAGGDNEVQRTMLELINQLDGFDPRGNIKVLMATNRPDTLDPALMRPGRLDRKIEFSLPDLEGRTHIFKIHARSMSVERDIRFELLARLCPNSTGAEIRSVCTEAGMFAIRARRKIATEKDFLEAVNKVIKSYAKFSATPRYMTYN
Sequence of UniProt O96013 (O96013 whole entry, looked up): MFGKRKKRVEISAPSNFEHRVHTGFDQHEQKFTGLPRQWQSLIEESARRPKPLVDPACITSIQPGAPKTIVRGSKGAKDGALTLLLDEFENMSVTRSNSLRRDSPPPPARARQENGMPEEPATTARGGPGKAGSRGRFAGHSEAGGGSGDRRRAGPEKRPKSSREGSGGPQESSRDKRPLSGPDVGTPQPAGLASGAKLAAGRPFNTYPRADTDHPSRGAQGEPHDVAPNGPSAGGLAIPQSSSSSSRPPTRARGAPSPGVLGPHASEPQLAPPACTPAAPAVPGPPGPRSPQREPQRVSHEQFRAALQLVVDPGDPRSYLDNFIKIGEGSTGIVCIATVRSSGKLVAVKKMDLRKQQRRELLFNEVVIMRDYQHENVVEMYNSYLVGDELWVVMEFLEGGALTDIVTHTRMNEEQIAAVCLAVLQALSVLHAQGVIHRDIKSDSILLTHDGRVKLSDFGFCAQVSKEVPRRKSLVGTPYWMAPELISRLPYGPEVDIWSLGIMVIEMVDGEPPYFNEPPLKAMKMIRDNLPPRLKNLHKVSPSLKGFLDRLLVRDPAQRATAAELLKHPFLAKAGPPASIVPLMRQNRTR
Sequence of UniProt O43924 (O43924 whole entry, looked up): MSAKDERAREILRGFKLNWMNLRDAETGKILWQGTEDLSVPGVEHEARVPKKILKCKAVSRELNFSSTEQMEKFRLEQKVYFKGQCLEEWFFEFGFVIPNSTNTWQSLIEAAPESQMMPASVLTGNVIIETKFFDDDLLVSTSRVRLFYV
Sequence of UniProt O60925 (O60925 whole entry, looked up): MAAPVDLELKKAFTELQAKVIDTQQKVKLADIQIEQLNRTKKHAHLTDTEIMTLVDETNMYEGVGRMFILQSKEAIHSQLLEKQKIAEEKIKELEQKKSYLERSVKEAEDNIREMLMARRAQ
Sequence of UniProt P49585 (P49585 whole entry, looked up): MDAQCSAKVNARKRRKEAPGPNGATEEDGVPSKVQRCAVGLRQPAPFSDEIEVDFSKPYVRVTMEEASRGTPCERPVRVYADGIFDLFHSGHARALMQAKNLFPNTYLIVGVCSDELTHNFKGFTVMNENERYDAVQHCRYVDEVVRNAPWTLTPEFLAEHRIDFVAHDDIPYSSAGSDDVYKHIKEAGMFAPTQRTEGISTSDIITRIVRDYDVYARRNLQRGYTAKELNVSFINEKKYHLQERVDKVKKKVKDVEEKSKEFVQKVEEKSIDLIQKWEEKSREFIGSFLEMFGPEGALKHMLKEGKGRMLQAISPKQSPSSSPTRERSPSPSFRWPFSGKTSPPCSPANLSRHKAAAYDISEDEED
Sequence of UniProt P42338 (P42338 whole entry, looked up): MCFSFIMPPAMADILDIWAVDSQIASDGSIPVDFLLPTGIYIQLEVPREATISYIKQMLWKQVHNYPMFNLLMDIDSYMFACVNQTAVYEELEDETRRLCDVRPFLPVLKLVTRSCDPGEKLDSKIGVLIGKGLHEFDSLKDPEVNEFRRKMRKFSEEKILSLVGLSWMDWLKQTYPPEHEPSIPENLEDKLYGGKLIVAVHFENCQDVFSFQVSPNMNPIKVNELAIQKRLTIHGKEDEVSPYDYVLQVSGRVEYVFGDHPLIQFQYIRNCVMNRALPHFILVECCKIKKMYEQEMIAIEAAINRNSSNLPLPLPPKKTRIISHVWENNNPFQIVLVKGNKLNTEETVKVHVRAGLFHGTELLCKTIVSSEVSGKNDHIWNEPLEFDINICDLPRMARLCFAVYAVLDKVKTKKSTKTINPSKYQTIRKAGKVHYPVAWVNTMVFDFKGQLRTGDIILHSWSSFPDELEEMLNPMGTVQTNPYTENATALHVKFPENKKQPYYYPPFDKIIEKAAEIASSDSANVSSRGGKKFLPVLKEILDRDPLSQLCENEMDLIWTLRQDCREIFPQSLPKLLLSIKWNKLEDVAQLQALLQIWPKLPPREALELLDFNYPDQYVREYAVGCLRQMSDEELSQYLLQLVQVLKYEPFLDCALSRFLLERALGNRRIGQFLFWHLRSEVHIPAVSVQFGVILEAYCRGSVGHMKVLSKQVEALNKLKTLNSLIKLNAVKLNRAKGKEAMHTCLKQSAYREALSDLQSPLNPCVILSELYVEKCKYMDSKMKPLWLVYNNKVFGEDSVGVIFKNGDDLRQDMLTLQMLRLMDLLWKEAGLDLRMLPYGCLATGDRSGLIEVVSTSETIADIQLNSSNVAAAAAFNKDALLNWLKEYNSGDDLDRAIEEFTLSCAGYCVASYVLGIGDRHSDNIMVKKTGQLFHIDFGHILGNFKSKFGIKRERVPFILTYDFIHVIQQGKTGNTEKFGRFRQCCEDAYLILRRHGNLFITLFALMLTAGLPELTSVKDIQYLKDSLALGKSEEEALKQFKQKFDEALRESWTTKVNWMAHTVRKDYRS
Sequence of UniProt P29590 (P29590 whole entry, looked up): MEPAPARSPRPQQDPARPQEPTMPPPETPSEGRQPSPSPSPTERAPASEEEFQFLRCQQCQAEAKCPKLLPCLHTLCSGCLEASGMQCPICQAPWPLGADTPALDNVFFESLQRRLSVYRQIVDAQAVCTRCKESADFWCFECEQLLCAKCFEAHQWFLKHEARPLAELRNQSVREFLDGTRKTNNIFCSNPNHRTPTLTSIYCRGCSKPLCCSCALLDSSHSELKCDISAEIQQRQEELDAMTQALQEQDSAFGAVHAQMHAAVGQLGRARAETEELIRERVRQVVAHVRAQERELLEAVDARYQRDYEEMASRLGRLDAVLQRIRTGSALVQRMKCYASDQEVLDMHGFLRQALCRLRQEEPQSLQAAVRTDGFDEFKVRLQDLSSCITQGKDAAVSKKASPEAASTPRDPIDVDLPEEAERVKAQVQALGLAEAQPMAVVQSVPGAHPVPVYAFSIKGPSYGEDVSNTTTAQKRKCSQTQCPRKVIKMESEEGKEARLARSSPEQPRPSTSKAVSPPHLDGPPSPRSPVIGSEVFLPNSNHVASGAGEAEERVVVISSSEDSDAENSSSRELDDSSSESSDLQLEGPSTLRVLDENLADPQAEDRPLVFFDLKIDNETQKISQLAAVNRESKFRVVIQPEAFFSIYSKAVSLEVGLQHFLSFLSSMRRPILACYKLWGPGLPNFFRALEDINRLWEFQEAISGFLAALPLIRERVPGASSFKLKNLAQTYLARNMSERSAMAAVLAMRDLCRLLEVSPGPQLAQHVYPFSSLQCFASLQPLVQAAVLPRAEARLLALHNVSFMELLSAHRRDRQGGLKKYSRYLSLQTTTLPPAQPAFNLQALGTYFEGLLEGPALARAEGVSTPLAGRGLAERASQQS
Sequence of UniProt Q15185 (Q15185 whole entry, looked up): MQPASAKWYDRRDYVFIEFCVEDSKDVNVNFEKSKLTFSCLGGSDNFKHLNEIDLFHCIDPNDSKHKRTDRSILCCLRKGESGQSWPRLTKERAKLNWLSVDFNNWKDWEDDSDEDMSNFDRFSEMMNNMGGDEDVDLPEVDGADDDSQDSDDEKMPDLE
Sequence of UniProt P53801 (P53801 whole entry, looked up): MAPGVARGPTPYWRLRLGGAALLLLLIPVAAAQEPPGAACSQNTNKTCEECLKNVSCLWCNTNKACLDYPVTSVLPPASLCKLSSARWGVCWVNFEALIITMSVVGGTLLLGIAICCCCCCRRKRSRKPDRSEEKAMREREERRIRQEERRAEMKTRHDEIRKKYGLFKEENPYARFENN

Row | Target | log2 fold change [1] | log2 fold change (crizotinib) | log2 fold change [2] | log2 fold change [3] | log2 fold change (duvelisib) | log2 fold change (gandotinib) | log2 fold change (tozasertib) | log2 fold change [4] | log2 fold change (doramapimod) | log2 fold change (ispinesib)
1 | PGGT1B (UniProt P53609) | 0.093 | 0.04 | 0.002 | -0.05 | 0.046 | -0.011 | 0.006 | -0.143 | -0.028 | 0.043
2 | PCGF2 (UniProt P35227) | 0.041 | 0.01 | 0.075 | 0.087 | 0.124 | 0.121 | 0.015 | 0.15 | -0.089 | 0.021
3 | PRKCE (UniProt Q02156) | 0.051 | -0.071 | 0.083 | -0.168 | 0.032 | -0.092 | 0.071 | 0.055 | -0.003 | 
4 | PMPCB (UniProt O75439) | 0.012 | 0.015 | 0.054 | -0.081 | 0.055 | -0.096 | -0.019 | -0.019 | 0.009 | -0.034
5 | PELO (UniProt Q9BRX2) | 0.026 | -0.15 | -0.037 | 0.158 | 0.011 | -0.096 | 0.001 | 0.07 | 0.077 | -0.336
6 | POLR1A (UniProt O95602) | 0.076 | -0.017 | -0.116 | 0.125 | 0.111 | -0.03 | -0.145 | 0.08 | 0.141 | -0.151
7 | PDCD2L (UniProt Q9BRP1) | -0.059 | -0.048 | -0.083 | 0.068 | 0.053 | 0.225 | -0.007 | 0.097 | -0.058 | 0.062
8 | POM121 (UniProt Q96HA1) | 0.024 | -0.139 | -0.016 | 0.084 | -0.022 | -0.043 | 0.014 | 0.008 | 0.134 | -0.307 (active)
9 | PDS5B (UniProt Q9NTI5) | 0.03 | -0.229 | 0.222 | 0.041 | 0.004 | -0.149 | -0.604 (active) | 0.208 | -0.074 | -0.225
10 | PCYT1A (UniProt P49585) | -0.031 | -0.032 | 0.092 | -0.097 | 0.081 | -0.148 | 0.072 | 0.094 | -0.008 | 0.003
11 | PDE6D (UniProt O43924) | -0.165 | 0.001 | 0.079 | -0.148 | 0.109 | -0.202 | -0.076 | -0.098 | 0.084 | 
12 | PARG (UniProt Q86W56) | -0.027 | -0.147 | 0.013 | 0.016 | -0.005 | -0.094 | 0.022 | 0.123 | 0.015 | -0.148
13 | PRG4 (UniProt Q92954) | 0.08 | -0.19 | -0.014 | 0.023 | -0.145 | 0.098 | 0.167 | 0.004 | -0.229 | -0.114
14 | POLR2G (UniProt P62487) | 0.006 | 0.257 | 0.111 | 0.125 | 0.087 | 0.191 | -0.051 | -0.026 | -0.016 | 0.035
15 | PTGES3 (UniProt Q15185) | 0.047 | 0.066 | 0.068 | -0.101 | 0.03 | -0.049 | 0.063 | 0.086 | -0.118 | 0.015
16 | PEX7 (UniProt O00628) | -0.011 | -0.037 | 0.121 | 0.024 | 0.04 | -0.005 | -0.042 | 0.145 | 0.002 | -0.078
17 | PFDN1 (UniProt O60925) | 0.018 | 0.069 | 0.264 | -0.115 | 0.175 | 0.029 | 0.072 | 0.081 | 0.018 | 0.277
18 | POLR2K (UniProt P53803) | 0.029 | 0.18 | 0.074 | 0.098 | 0.154 | -0.011 | -0.065 | 0.001 | -0.059 | 0.029
19 | PAK4 (UniProt O96013) | -0.028 | -0.033 | 0.058 | -0.017 | 0.037 | -0.028 | -0.013 | 0.021 | -0.042 | -0.111
20 | PTTG1IP (UniProt P53801) | 0.043 | 0.1 | 0.102 | -0.044 | 0.118 | 0.094 | 0.107 | -0.075 | -0.106 | 
21 | PTPN12 (UniProt Q05209) | 0.031 | -0.018 | -0.04 | 0.069 | -0.022 | -0.088 | 0.089 | 0.053 | -0.004 | -0.011
22 | PML (UniProt P29590) | -0.011 | 0.017 | 0.025 | -0.027 | 0.072 | -0.019 | 0.07 | -0.051 | -0.054 | -0.027
23 | PIK3CB (UniProt P42338) | 0.043 | -0.077 | 0.064 | 0.034 | 0.318 (active) | -0.041 | -0.075 | 0.06 | 0 | -0.057
24 | PPP1R35 (UniProt Q8TAP8) | -0.025 | -0.036 | 0.179 | -0.037 | -0.071 | 0.044 | 0.007 | 0.025 | 0.024 | -0.058
25 | PSMC2 (UniProt P35998) | 0.011 | 0.003 | -0.087 | 0.079 | -0.061 | 0.027 | 0.031 | 0.014 | 0.005 | 0.016
26 | PCBP2 (UniProt F8VRH0) | -0.181 | -0.075 | -0.22 | -0.267 | -0.299 | 0.013 | -0.055 | 0.074 | -0.225 | 
27 | PRUNE1 (UniProt Q86TP1) | -0.011 | -0.064 | -0.002 | -0.026 | -0.047 | -0.071 | 0.097 | 0.056 | 0.008 | -0.018
28 | PEF1 (UniProt Q9UBV8) | 0.119 | 0.094 | 0.059 | -0.102 | 0.103 | -0.019 | 0.06 | 0.019 | -0.091 | 0.208
29 | PARN (UniProt O95453) | 0.028 | -0.095 | 0.125 | -0.025 | 0.048 | -0.127 | 0.024 | 0.069 | -0.037 | -0.021
30 | PIKFYVE (UniProt Q9Y2I7) | -0.016 | -0.068 | 0.096 | 0.073 | 0.005 | -0.062 | -0.005 | 0.091 | 0.023 | -0.061
